Screens deposited in PubChem BioAssay by The Scripps Research Institute Molecular Screening Center.
hgDAF-12 ag – agonists of H. glycines DAF-12 nuclear receptor. HEK293 GAL4-hgDAF12 UAS-luciferase reporter, agonist luminescence; normalized to butyrate control. activation, % at 6.8 µM. hit rate 1.8% among 370,000. AID 687014;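 active = activation above a cutoff set at the mean of all screened compounds plus 3 SD, cut at about 10% in these data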;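 note: 0% = DMSO wells and 100% = sodium butyrate wells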
ssDAF-12 act – S. stercoralis DAF-12 activation, primary screen. HEK293 ssDAF-12/GRIP1 lit1-tk-luc reporter, luminescence; % of 3 µM dafachronic acid response. activation, % at 6.8 µM. hit rate 1% among 370,000. AID 652126;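 active = activation above the mean over all tested compounds plus 3 SD, cut at about 0.9% in these data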;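 note: 0% = DMSO-only wells and 100% = 3 µM delta7-dafachronic acid wells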
AHR act – human AHR activation; AID 2796; activation, % at 5 µM; hit rate 2.5% among 320,000; AHR-responsive luciferase reporter cells, luminescence; P35869; in the data active = activation above about 47%;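 note: 0% = vehicle wells and 100% = reference agonist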
hcDAF-12 act – activators of H. contortus DAF-12 nuclear receptor; HEK293 hcDAF-12 lit1-tk-luc reporter, luminescence; 0% DMSO, 100% Δ7-dafachronic acid; activation, % at 6.8 µM; hit rate 1.4% among 370,000; AID 652067;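 active = activation above the mean of all tested compounds plus 3 SD, cut at about 5.5% in these data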;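 note: 100% = response to 3 µM Δ7-dafachronic acid high control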
DAX1 inh-1 – NR0B1 (DAX1) inhibition. HEK293 Gal4-DAX1 luciferase reporter, luminescence. inhibition, % at 6.75 µM. hit rate 0.99% among 340,000;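 active = inhibition above the mean over all tested compounds plus 3 SD, cut at about 4.2% in these data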;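 note: 0% = DAX1-transfected cells with DMSO and 100% = empty-vector control cells with DMSO; inhibition shows as a rise in luminescence from relieved DAX1 repression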
Target sequence (P51843 207-470 limits assumed): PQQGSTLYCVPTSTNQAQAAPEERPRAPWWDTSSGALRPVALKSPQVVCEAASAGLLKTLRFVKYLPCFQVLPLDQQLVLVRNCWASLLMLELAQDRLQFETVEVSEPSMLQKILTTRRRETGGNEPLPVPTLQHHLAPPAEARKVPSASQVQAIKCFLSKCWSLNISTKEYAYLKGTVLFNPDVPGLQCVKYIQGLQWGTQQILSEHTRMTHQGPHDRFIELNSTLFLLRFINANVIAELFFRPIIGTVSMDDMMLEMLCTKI
DAX1 inh-2 – blocks DAX1 repression of SF-1 activated StAR promoter. inhibition, % at 6.8 µM. HEK293T StAR-luciferase reporter, SF-1/DAX-1 repression relief. hit rate 1.1% among 370,000;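 active = inhibition above the mean over all tested compounds plus 3 SD, cut at about 3.6% in these data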;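 note: 0% = DAX-1 cells with DMSO and 100% = cells lacking DAX-1 with DMSO; higher inhibition means more luminescence from relief of DAX-1 repression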
DAX1 conf – NR0B1 (human) inhibition, confirmation | shares compounds with DAX1 inh-2 | HEK293T StAR-promoter luciferase reporter, SF-1/DAX-1 repression | inhibition, % at 6.8 µM | hit rate 87% among 2,400 | AID 652134;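 active = inhibition above the average of every tested compound plus 3 SD, cut at about 3.8% in these data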;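 note: 0% = DAX-1 cells with DMSO and 100% = no DAX-1 control cells with DMSO; active compounds raise luminescence by relieving repression of the StAR reporter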
SF1 AF2mut Luc – counter-screen for DAX1 inhibitors: nonselective inhibitors with SF-1 AF2 mutant | shares compounds with DAX1 inh-2 | HEK293 StAR-luciferase, luminescence | inhibition, % at 6.8 µM | hit rate 78% among 2,400 | AID 652136;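 active = inhibition above the mean of all tested compounds plus 3 SD, cut at about 3% in these data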;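 note: 0% = DAX-1 transfected cells with DMSO and 100% = cells without DAX-1 with DMSO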
LXRb hcDAF ctr – counter-screen for hcDAF-12 agonists: agonists of human LXR-beta | HEK293 Gal4-LXR tk-luc reporter, luminescence, 24 h; normalized: DMSO 0%, positive control 100% | activation, % at 6.8 µM | 3,400 tested, under 10 active | shares compounds with hcDAF-12 act;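 active = mean percent activation of the reporter above a cutoff set as the average over tested compounds plus their standard deviation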
Target sequence (P55055 whole entry, looked up, the tested form may be a part): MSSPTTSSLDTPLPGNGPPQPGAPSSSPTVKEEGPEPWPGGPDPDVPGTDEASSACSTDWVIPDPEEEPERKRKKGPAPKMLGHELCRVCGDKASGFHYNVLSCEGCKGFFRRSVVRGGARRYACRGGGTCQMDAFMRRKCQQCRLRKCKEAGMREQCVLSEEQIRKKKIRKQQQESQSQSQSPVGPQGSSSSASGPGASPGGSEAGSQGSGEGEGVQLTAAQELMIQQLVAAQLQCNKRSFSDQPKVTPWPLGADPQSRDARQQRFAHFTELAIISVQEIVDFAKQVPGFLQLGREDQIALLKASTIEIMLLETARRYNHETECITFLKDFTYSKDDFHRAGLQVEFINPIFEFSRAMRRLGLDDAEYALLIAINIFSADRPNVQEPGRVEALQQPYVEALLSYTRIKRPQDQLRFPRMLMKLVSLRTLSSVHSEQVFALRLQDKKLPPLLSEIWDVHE
hcDAF12 ag – hcDAF-12 agonism, confirmation assay. shares compounds with hcDAF-12 act. HEK293 hcDAF-12 lit1-tk-luc reporter, luminescence; % of Δ7-dafachronic acid response. activation, % at 6.8 µM. hit rate 61% among 3,400. AID 743032;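 active = mean activation across triplicate tests above the threshold derived from the earlier primary screen, cut at about 5.5% in these data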;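 note: 0% = DMSO only wells and 100% = 3 µM Δ7-dafachronic acid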
hgDAF12 ag – hgDAF-12 agonism, confirmation assay. AID 743050. shares compounds with hgDAF-12 ag. HEK293 GAL4-hgDAF12 luciferase reporter, agonist mode; percent of butyrate response. activation, % at 6.8 µM. hit rate 80% among 3,300;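 active = mean activation over triplicate wells above the hit cutoff derived from the earlier primary screen, cut at about 11% in these data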;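 note: 0% = DMSO low control and 100% = 2 mM sodium butyrate high control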
LXRb DAF12 ctr – activates human LXR-beta, counter-screen for DAF-12 agonists; shares compounds with hgDAF-12 ag; HEK293 Gal4-LXR luciferase reporter, 24 h; activation, % at 6.8 µM; 3,300 tested, under 10 active;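 active = mean activation of the triplicate above a set limit carried over from the primary screen, none filed active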
* hit, by the source's call; x = not tested or not shown. In the library only some 5.7% were active in any assay of this set; here they are far more common.

SMILES	hgDAF-12 ag	ssDAF-12 act	AHR act	hcDAF-12 act	DAX1 inh-1	DAX1 inh-2	DAX1 conf	SF1 AF2mut Luc	LXRb hcDAF ctr	hcDAF12 ag	hgDAF12 ag	LXRb DAF12 ctr
CSc1ccc(/C=C/c2ccc3cccc(O)c3n2)cc1	34*	3.2*	32	22*	0	5.0*	16*	7.1*	2	11*	x	x
Cc1cccc(-c2ccc3[nH]c4c(c3c2)CCN2C[C@H]3[C@H](C)ON(C)[C@H]3C[C@@H]42)c1	1	-1	x	0	-1	-1	x	x	x	x	x	x
CN1CCN(CC(=O)Nc2nc(-c3c[nH]c4ccccc34)cs2)CC1	4	0	13	2	1	2	x	x	x	x	x	x
CCCCC(O)(CCCC)C(=O)NN(C(=O)c1cccnc1Cl)c1ccccc1	-1	-1	-2	-1	1	0	x	x	x	x	x	x
O=C(N/N=C/c1ccccc1Cl)c1n[nH]c2c1CCCC2	16*	1	45	6.6*	-1	5.1*	1	-2	1	4	x	x
COc1ccccc1/C=C/C(=O)Nc1ccc2c(c1)CCC2	16*	1.4*	22	6.7*	3	5.2*	7.7*	7.5*	1	6.6*	19*	1
Cc1cccc2cc(/C=N/Nc3ccc(C(=O)O)cc3)c(Cl)nc12	19*	0	6	6.0*	4	8.9*	37*	15*	x	x	25*	1
COc1ccc(Cl)cc1NC(=O)CCN1C(=O)C2C3CCC(C3)C2C1=O (stereo not given)	2	-1	10	0	2	0	x	x	x	x	x	x
Cc1ccc(Cc2c(-c3ccc(F)cc3)nc3cc(C)ccn23)cc1	17*	0	x	2	3	6.6*	0	0	x	x	7	0
COc1ccc(OCc2cc(C(=O)NC(C)Cn3cncn3)no2)c(Cl)c1 (stereo not given)	11*	0.9*	14	6.7*	2	6.0*	3	1	0	6.8*	x	x
CCOC(=O)Cc1nnc(Nc2ccc(C(=O)NC)cc2)c2ccccc12	-3	0	-1	-2	1	1	x	x	x	x	x	x
Cc1ccc2nc(-c3ccc(NC(=O)CSCC(=O)O)cc3)sc2c1	24*	1	3	7.0*	4	4.8*	15*	8.8*	1	5.8*	18*	1
COc1ccc2oc(C(=O)Nc3nc(C)cs3)c(C)c2c1	21*	1.1*	31	9.9*	1	6.9*	10*	6.6*	2	12*	20*	1
N#CNC(=Nc1cccc(F)c1)SCc1ccccc1	0	-2	8	-1	-2	-1	x	x	x	x	x	x
CCn1c(/C=C/c2ccccc2)nc2ccccc21	15*	1.4*	15	11*	0	3.9*	x	x	1	12*	17*	1
CN1CCc2c1nc1ccccc1c2N (tested in a mixture with another compound)	1	0	19	3	1	0	x	x	x	x	x	x
CC(C)c1ccc(Nc2ncccc2C(=O)O)cc1	22*	0	10	6.0*	2	6.4*	15*	7.4*	x	x	21*	1
O=C(NC1CCCCC1)c1cc2nc3c(c(C(F)(F)F)n2n1)CCCC3	3	-1	-9	0	0	1	x	x	x	x	x	x
CC(=NNC(=O)c1ccc(NS(=O)(=O)c2ccc(Br)cc2)cc1)c1cccnc1	2	-1	4	-1	0	1	x	x	x	x	x	x
CCCCCc1nnc(NC(=O)C2=COCCO2)s1	20*	1.9*	20	9.0*	3	11*	10*	5.0*	1	8.0*	14*	1
Cn1c(=O)cc(C(=O)N/N=C/c2ccc(F)cc2)[nH]c1=O	0	-1	0	-1	-1	1	x	x	x	x	x	x
COc1cc(/C=N/NC(=O)c2cc[n+]([O-])cc2)ccc1O	1	0	3	1	-1	0	x	x	x	x	x	x
O=S(=O)(/N=C(/NC(=S)Nc1ccccc1)c1ccccc1)c1ccc(Cl)cc1	10	0	-2	4	2	1	x	x	x	x	x	x
CN(C)S(=O)(=O)Oc1ccsc1C(=O)Nc1ccccc1Cl	-2	-1	6	-2	0	-1	x	x	x	x	x	x
CCCNC(=O)CNC(=O)c1ccc(C#N)cc1	-1	-1	-3	0	1	-1	x	x	x	x	x	x
SMILES	hgDAF-12 ag	ssDAF-12 act	AHR act	hcDAF-12 act	DAX1 inh-1	DAX1 inh-2	DAX1 conf	SF1 AF2mut Luc	LXRb hcDAF ctr	hcDAF12 ag	hgDAF12 ag	LXRb DAF12 ctr
OC(c1ccc(F)cc1)c1nc(-c2cnc3ccccc3c2)cs1 (stereo not given)	16*	1	x	6.6*	x	5.1*	11*	8.1*	1	7.9*	19*	1
COc1cc(Cl)cc(/C=C/c2ccc3ccccc3n2)c1OC(C)=O	21*	0	3	4	0	5.1*	11*	5.3*	x	x	13*	1
O=C(NN=C1CCCCCC1)c1cccs1	25*	1	5	8.0*	3	13*	1	1	0	2	6	0
CC(C)c1ccc(NC(=O)c2csnn2)cc1	13*	1.1*	8	5	0	4.7*	12*	6.6*	x	x	13*	1
CCn1c(=O)c(C(=O)NNC(=O)c2ccccc2)c(O)c2ccccc21	4	0	5	-1	1	0	x	x	x	x	x	x
Cc1c(C(=O)NCCSCc2cccc(C(F)(F)F)c2)cnn1-c1ccc(Cl)cc1	-2	-2	-3	-2	3	0	x	x	x	x	x	x
Cc1ncc([N+](=O)[O-])n1S(=O)(=O)c1cc(Cl)ccc1Cl	1	-1	1	-1	-1	0	x	x	x	x	x	x
